Experimental findings from ChEMBL document CHEMBL1961873, “Compounds: GSK PKIS; Assays: Nanosyn kinase panel” (2012) are described below.

The target in assay [1] is RAC-alpha serine/threonine-protein kinase (Homo sapiens) (UniProt P31749). The note with it: at 0.1 µM.
Assay [2] shares this target. The conditions noted are these: at 1 µM.
The target of assay [3] is RAC-beta serine/threonine-protein kinase (Homo sapiens) (UniProt P31751). The note with it: at 0.1 µM.
Assay [4] has the same target. The conditions noted are these: at 1 µM.
Assay [5] addresses RAC-gamma serine/threonine-protein kinase (Homo sapiens) (UniProt Q9Y243). The conditions noted are these: at 0.1 µM.
Assay [6] shares this target. The conditions noted are these: at 1 µM.
Assay [7] addresses G protein-coupled receptor kinase 6 (Homo sapiens) (UniProt P43250). The note with it: at 0.1 µM.
For assay [8] the target is unchanged. The note with it: at 1 µM.
Assay [9] addresses T1, Rhodopsin kinase GRK7 (Homo sapiens) (UniProt Q8WTQ7).
T1 sequence (whole entry): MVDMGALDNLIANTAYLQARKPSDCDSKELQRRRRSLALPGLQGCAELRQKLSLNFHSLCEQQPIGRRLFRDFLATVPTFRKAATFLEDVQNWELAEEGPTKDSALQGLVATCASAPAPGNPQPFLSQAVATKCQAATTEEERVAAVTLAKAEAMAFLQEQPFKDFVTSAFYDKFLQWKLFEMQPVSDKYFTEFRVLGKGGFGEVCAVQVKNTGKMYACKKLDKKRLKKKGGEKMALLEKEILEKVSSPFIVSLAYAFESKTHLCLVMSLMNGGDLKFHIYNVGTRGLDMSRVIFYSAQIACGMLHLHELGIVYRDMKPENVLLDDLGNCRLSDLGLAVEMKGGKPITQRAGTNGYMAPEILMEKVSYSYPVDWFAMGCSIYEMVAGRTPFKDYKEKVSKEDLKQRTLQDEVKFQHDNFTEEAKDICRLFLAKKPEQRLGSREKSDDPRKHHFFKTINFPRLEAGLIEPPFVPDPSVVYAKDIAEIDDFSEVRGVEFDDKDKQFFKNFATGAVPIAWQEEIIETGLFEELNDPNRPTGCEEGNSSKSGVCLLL
The conditions noted are these: at 0.1 µM.

In assay [10] the target is T1, Rhodopsin kinase GRK7 (Homo sapiens). The note with it: at 1 µM.
The target of assay [11] is Serine/threonine-protein kinase MRCK alpha (Homo sapiens) (UniProt Q5VT25). The note with it: at 0.1 µM.
For assay [12] the target is unchanged. The conditions noted are these: at 1 µM.
In assay [13] the target is Serine/threonine-protein kinase MRCK beta (Homo sapiens) (UniProt Q9Y5S2). The conditions noted are these: at 0.1 µM.
For assay [14] the target is unchanged. The conditions noted are these: at 1 µM.
The target in assay [15] is Ribosomal protein S6 kinase alpha-5 (Homo sapiens) (UniProt O75582). The note with it: at 0.1 µM.
Assay [16] shares this target. The conditions noted are these: at 1 µM.
Assay [17] concerns the target Ribosomal protein S6 kinase alpha-4 (Homo sapiens) (UniProt O75676). The conditions noted are these: at 0.1 µM.
For assay [18] the target is unchanged. The conditions noted are these: at 1 µM.
The target of assay [19] is Ribosomal protein S6 kinase beta-1 (Homo sapiens) (UniProt P23443). The conditions noted are these: at 0.1 µM.
Assay [20] has the same target. The note with it: at 1 µM.

G protein-coupled receptor kinase 6 (Homo sapiens), sequence (P43250 whole entry, looked up): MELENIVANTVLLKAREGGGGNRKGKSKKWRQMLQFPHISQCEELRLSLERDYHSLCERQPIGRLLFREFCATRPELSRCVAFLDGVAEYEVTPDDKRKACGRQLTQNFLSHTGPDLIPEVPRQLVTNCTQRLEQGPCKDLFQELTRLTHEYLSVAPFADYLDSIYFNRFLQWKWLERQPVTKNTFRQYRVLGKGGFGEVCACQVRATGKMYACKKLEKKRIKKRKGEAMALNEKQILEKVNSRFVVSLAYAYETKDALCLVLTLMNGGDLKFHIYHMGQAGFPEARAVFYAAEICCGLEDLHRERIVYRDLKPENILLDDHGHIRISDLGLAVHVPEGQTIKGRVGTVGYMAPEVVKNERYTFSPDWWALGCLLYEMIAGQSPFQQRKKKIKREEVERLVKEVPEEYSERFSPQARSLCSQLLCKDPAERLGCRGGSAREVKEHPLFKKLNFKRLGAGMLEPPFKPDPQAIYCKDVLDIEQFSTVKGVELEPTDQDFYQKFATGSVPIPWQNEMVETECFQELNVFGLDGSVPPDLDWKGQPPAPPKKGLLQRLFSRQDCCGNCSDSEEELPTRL
Serine/threonine-protein kinase MRCK beta (Homo sapiens), sequence (Q9Y5S2 whole entry): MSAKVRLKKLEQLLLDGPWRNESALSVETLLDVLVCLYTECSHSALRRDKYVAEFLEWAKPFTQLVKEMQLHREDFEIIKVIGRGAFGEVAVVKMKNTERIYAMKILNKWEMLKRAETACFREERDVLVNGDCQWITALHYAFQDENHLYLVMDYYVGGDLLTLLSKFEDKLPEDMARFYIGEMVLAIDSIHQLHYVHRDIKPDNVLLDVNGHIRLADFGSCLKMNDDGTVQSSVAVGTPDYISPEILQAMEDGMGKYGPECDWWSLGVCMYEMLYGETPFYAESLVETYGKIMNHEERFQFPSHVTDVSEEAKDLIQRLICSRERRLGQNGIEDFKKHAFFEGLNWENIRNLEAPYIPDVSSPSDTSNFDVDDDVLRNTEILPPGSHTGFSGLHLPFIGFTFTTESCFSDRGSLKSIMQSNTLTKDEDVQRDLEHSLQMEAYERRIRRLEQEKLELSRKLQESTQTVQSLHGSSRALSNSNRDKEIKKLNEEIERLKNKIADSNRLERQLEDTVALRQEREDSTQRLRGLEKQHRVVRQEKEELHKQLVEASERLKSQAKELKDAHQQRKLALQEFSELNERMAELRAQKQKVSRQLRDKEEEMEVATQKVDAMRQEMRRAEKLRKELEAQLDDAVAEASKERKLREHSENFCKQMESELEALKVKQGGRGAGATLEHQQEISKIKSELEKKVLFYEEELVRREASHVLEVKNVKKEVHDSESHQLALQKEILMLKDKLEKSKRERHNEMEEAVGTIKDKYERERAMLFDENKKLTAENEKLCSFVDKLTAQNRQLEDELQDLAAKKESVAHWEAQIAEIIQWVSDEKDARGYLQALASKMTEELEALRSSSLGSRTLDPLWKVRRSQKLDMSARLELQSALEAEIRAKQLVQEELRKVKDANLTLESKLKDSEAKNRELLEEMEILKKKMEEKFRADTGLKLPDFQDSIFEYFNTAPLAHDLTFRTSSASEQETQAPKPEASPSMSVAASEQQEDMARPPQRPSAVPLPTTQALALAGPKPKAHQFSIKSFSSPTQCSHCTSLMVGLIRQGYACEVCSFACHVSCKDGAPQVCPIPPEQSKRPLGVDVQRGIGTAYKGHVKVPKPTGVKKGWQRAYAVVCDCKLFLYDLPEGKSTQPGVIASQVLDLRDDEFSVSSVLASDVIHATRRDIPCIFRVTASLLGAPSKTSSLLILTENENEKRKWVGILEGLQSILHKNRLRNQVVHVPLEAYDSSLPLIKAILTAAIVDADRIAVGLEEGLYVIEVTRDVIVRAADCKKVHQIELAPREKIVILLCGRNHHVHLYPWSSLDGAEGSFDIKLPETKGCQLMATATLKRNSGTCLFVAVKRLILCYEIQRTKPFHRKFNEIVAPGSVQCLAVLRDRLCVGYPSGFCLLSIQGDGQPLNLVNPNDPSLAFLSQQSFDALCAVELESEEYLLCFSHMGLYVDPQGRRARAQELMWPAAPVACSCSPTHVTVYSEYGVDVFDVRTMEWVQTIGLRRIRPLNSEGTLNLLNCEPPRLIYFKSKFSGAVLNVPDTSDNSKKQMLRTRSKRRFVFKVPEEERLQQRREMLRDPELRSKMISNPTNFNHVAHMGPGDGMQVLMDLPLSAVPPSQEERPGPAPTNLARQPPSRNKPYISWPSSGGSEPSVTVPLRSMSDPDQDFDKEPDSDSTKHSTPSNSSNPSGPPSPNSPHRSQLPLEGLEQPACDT
Ribosomal protein S6 kinase alpha-4 (Homo sapiens), sequence (O75676 whole entry, looked up): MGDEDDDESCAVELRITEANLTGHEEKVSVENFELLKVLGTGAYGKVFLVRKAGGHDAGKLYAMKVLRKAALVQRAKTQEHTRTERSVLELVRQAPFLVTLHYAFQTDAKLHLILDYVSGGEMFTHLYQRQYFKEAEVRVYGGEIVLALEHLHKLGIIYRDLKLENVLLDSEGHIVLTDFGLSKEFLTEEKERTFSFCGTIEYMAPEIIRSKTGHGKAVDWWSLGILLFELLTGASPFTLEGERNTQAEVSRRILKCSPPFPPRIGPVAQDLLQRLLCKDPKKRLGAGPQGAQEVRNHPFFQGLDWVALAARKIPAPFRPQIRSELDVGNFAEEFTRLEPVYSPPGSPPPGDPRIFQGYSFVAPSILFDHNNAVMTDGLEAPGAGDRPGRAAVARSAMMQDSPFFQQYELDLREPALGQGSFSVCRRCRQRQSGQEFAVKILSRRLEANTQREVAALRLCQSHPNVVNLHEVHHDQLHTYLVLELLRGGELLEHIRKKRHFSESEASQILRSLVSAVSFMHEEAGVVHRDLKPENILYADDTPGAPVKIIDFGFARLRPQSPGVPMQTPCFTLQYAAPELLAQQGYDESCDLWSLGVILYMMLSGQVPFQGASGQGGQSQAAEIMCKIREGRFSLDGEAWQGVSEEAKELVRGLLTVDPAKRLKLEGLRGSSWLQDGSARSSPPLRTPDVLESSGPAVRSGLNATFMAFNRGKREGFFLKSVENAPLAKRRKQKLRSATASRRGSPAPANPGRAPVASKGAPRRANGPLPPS
Serine/threonine-protein kinase MRCK alpha (Homo sapiens), sequence (Q5VT25 whole entry): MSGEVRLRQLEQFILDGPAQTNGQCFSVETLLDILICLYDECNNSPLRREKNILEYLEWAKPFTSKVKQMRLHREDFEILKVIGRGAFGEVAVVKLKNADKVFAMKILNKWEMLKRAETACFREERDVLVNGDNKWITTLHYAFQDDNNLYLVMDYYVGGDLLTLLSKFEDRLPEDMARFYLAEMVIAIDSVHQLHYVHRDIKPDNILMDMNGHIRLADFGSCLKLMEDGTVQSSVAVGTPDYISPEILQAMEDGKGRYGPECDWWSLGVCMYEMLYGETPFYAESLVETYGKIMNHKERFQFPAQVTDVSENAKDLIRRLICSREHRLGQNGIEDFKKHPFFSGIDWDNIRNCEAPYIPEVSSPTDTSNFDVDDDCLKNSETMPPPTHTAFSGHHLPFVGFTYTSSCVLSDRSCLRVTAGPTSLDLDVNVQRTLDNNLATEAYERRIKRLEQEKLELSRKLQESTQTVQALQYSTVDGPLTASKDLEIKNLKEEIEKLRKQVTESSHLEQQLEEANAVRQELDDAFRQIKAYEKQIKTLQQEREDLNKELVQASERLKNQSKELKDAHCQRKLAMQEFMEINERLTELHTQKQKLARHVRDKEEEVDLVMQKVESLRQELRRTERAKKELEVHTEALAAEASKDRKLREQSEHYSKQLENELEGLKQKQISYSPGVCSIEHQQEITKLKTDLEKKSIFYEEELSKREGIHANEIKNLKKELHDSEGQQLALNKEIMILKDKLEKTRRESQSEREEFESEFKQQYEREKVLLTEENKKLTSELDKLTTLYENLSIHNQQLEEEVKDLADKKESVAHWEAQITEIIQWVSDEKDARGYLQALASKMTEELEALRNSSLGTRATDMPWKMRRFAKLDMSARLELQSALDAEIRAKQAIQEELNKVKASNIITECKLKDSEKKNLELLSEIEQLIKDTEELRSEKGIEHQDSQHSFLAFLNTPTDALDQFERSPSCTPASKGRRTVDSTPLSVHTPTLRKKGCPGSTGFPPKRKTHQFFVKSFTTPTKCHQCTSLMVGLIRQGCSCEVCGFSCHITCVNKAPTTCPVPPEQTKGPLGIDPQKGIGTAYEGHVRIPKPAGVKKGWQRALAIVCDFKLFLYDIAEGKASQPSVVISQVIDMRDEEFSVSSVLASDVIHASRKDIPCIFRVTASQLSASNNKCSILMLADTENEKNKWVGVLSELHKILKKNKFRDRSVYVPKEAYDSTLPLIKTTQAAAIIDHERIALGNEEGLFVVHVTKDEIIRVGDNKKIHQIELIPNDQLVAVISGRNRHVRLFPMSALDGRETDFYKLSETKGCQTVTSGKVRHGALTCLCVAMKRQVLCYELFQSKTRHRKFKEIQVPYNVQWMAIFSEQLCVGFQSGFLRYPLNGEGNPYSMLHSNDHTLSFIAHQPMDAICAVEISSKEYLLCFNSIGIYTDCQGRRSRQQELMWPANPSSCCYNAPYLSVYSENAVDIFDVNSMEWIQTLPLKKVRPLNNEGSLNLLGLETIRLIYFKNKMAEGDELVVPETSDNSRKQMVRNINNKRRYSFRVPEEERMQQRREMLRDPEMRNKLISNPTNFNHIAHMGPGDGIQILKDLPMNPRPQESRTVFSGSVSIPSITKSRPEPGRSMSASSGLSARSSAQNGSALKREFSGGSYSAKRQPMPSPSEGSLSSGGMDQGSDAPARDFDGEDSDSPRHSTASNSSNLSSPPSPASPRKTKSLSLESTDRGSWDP

Broadly, the inhibition is the drop in the measured response relative to a control, in per cent. Take `CCc1cccc(CC)c1/C=C/c1cncc(C(=O)NC)c1`: the inhibition in assay [1] came out at 0.7%; in assay [2], 0.8%; in [3] it was 2.06%; in assay [4], 1.3%; in assay [5], 2.25%; in assay [6] it was 1.32%. In addition, the inhibition was -2.11% in assay [7]; -0.96% in assay [8]; 1.2% in [9]; -8.54% in assay [10]; 0.02% in assay [11]; 0.07% in [12]. Also, the inhibition in assay [13] came to 0.83%; in [14] it was 1.46%; in assay [15], 3.05%; in [16], 2.79%; in assay [17], 0.51%; in assay [18] it was 2.52%. Besides, the inhibition in [19] is 1.3%; in [20], 0.41%.

With `NS(=O)(=O)c1ccc(N/N=C2\C(=O)Nc3ccc(C(=O)NCCCn4ccnc4)cc32)cc1`, the inhibition in assay [1] is -0.12%; in [2], 0.95%; in assay [3], 2.05%; in assay [4], 2.17%; in assay [5], 0.96%; in assay [6], 2.49%. Moreover, the inhibition in assay [7] amounted to 5.79%; in assay [8], 16.3%; in [9], 7.64%; in [10], 18%; in assay [11], 0.3%; in assay [12], 7.89%. For the same compound, the inhibition in assay [13] turned out to be 0.34%; in [14], 5.24%; in [15], 9.46%; in [16], 11.1%; in assay [17] it was 3.85%; in assay [18] it was 13.7%. Also, the figures for the inhibition in assay [19] and in assay [20] were 1.91% and 8.54%, respectively.

As to `NCc1ccc(-n2c(-c3nonc3N)nc3cnccc32)cc1`, the inhibition in [1] was 3.84%; in assay [2], 15.8%; in assay [3] it was 3.5%; in assay [4], 15.1%; in assay [5] it was 1.72%; in assay [6], 20.5%. The inhibition in assay [7] came out at 5.51%; in [8], 7.31%; in [9], 9.11%; in assay [10], 15.5%; in [11], 43.4%; in assay [12], 90.6%. Besides, the inhibition in [13] was 59.8%; in assay [14], 83.5%; in [15], 54.7%; in assay [16] it was 78.7%; in assay [17] it was 20.1%; in assay [18], 63.3%. Also, the inhibition in assay [19] was found to be 21.3%; in assay [20] it was 69.9%.

Consider `CCC(=O)Nc1ccc(C)c(-c2ccc(C(=O)NCC3CC3)cc2)c1`, for which the inhibition in assay [1] worked out at 0.29%; in [2], 0.52%; in [3], 2.4%; in assay [4], 1.7%; in assay [5], 0.86%; in [6] it was 2.4%. Also, the inhibition is 4.21% in [7]; 3.82% in [8]; 8.7% in assay [9]; 1.14% in [10]; 0% in assay [11]; 1.8% in [12]. Further, the inhibition in [13] was -0.7%; in [14] it was 0.23%; in assay [15] it was 0.17%; in assay [16] it was -0.98%; in assay [17] it was 1.96%; in [18] it was 2.63%. For the same compound, the inhibition was found to be 0.91% in assay [19] and 1.77% in assay [20].

As to `O=C(Nc1n[nH]c2nc(-c3ccc(O)cc3)c(Br)cc12)C1CC1`, the inhibition in assay [1] is 0.84%; in assay [2] it was 2.07%; in [3] it was 2.21%; in assay [4], 3.12%; in assay [5] it was 3.32%; in assay [6], 12.5%. Further, the inhibition in assay [7] amounted to 11.6%; in assay [8] it was 32.6%; in assay [9] it was 5.77%; in assay [10], 17.4%; in assay [11], 1.56%; in assay [12], 13.5%. The inhibition came to 1.77% in [13]; 15.5% in [14]; 5.22% in assay [15]; 13.6% in [16]; 2.78% in [17]; 6.3% in assay [18]. Also, the inhibition in [19] turned out to be 2.07%; in assay [20] it was 6.85%.

As for `O=C(NCC1CC1)c1ccc(-c2cccc(C(=O)NC3CC3)c2)cc1`, the inhibition came out at 0.06% in [1]; 0.79% in assay [2]; 1.68% in assay [3]; 1.73% in assay [4]; 1.52% in [5]; 1.7% in assay [6]. Further, the inhibition in assay [7] was 1.72%; in assay [8], -2.28%; in assay [9], 0.75%; in assay [10], -7.67%; in [11], 0.69%; in [12] it was -1.55%. For the same compound, the inhibition in [13] is 1.52%; in assay [14], 1.09%; in [15], 2.45%; in [16] it was 2.84%; in [17] it was 0.7%; in [18], 3.88%. Further, the inhibition was 1.49% in assay [19] and 1.03% in [20].

In the case of `O=C(Nc1n[nH]c2cc(-c3ccccc3)ccc12)C1CC1`, the inhibition in assay [1] was 0.57%; in assay [2] it was -0.63%; in assay [3], 1.2%; in [4], 1.68%; in assay [5] it was 0.33%; in assay [6], 2.94%. Moreover, the inhibition in [7] is 2.59%; in assay [8] it was 3.48%; in assay [9], 3.13%; in [10] it was 3.52%; in assay [11], 0.05%; in assay [12], -1.04%. Besides, the inhibition is 0.91% in [13]; 0.02% in assay [14]; 5.17% in [15]; 5.56% in assay [16]; 2.14% in [17]; 1.76% in [18]. The inhibition in assay [19] amounted to 0.9%; in assay [20], 1.27%.
